According to PubChem BioAssay AID588511 (Johns Hopkins Ion Channel Center, 2011):
Among all 310,000 compounds or so, about 3,600 (1.2%) were called active.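 The calls were made as follows: active = ratio plate-corrected score three or more library SD toward inhibition, starting fluorescence score within five deviations; inactive = the rest.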 What follows is part of a selection rich in actives, with near analogues and random picks from the rest.

The compounds below were run against Anoctamin-1 (Mus musculus) (UniProt Q8BHY3) (assay: blockers of mouse ANO1 Ca-activated Cl channel – cell-based, HTS, primary screen (AID 588511;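 as to normalized B-score (activity score, 25-100; higher = stronger inhibition): score derived from kinetic fluorescence span divided by baseline fluorescence per well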)). Settings: HEK293 TMEM16A/YFP iodide influx fluorescence, ionomycin; at 10 µM.
Anoctamin-1 (Mus musculus), sequence (Q8BHY3 whole entry, looked up): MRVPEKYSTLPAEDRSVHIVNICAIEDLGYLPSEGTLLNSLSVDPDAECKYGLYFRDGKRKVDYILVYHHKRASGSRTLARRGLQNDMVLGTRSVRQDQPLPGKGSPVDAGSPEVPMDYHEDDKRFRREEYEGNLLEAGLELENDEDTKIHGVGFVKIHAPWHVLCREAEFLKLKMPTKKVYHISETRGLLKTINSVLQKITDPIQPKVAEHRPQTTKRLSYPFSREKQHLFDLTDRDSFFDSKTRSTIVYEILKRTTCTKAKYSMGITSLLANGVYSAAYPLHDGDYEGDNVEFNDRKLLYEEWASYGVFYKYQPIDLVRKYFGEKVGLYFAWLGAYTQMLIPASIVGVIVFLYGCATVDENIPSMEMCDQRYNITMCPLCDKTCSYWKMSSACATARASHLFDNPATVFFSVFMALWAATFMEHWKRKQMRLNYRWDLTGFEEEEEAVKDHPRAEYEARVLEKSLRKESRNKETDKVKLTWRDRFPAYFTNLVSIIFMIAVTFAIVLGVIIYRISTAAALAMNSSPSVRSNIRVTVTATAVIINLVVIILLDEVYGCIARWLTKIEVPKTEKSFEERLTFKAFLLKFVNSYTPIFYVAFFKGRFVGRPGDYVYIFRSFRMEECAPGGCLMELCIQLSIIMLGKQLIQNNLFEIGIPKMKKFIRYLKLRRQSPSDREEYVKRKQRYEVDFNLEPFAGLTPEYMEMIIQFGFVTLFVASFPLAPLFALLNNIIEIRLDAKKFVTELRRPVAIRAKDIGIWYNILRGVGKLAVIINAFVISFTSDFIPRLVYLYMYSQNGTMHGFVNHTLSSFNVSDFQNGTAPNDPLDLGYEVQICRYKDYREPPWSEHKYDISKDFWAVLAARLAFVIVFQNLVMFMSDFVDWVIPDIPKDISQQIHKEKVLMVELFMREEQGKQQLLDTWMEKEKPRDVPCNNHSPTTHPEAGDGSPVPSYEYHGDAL
In the case of `COc1ccc(Nc2ncnc3sc(-c4ccccc4)cc23)c(OC)c1`, the normalized B-score (activity score, 25-100; higher = stronger inhibition) is reported as “inactive”.
For `Cc1cc(=O)oc2c1c(C)nn2-c1ccc(Cl)cc1`, the normalized B-score (activity score, 25-100; higher = stronger inhibition) was “inactive”.
With `Cc1c(C(=O)Nc2ccccn2)oc2ccc(Br)cc12` the normalized B-score (activity score, 25-100; higher = stronger inhibition) was “inactive”.
In the case of `CCc1nc(C)ccc1OCC(=O)N(CC)CC`, the normalized B-score (activity score, 25-100; higher = stronger inhibition) is reported as “inactive”.
With `CC1Cc2ccccc2N1C(=O)CSc1nnc(C2CC2)n1C` (centres undefined) the normalized B-score (activity score, 25-100; higher = stronger inhibition) was “inactive”.
With `Cc1ccc(CN(C)CC(=O)Nc2cccc([N+](=O)[O-])c2)o1` the normalized B-score (activity score, 25-100; higher = stronger inhibition) was “inactive”.
With `S=C(NN=C1CCN(Cc2ccccc2)CC1)NC1CCCCC1` the normalized B-score (activity score, 25-100; higher = stronger inhibition) was “inactive”.
For `Cc1ccc(NC(=O)c2nc[nH]c2C(=O)N[C@@H](CCCCNC(=O)OC(C)(C)C)C(=O)OC(C)(C)C)cc1`, the normalized B-score (activity score, 25-100; higher = stronger inhibition) was “inactive”.
With `c1ccc(-c2nnc(SCc3nc4ccccc4[nH]3)o2)cc1` the normalized B-score (activity score, 25-100; higher = stronger inhibition) was 25 (active).
In the case of `Cc1ccc(-c2noc(CSc3nnnn3-c3ccccc3)n2)cc1`, the normalized B-score (activity score, 25-100; higher = stronger inhibition) is reported as 100 (active).
In the case of `CCNC(=O)CC1C(=O)N(c2ccc(F)cc2)C(=O)N1CCc1sccc1C` (centres undefined), the normalized B-score (activity score, 25-100; higher = stronger inhibition) is reported as “inactive”.
For `CCCCC(=O)Nc1ccccc1N1CCN(c2ccc(F)cc2)CC1`, the normalized B-score (activity score, 25-100; higher = stronger inhibition) was “inactive”.
With `CCCOn1c(-n2nc(C)cc2C)nc2ccccc2c1=O` the normalized B-score (activity score, 25-100; higher = stronger inhibition) was “inactive”.
In the case of `CCCCN1C(N)=NC[C@@H]1Cc1ccccc1`, the normalized B-score (activity score, 25-100; higher = stronger inhibition) is reported as “inactive”.
`OCC[C@H]1C[C@@H](O)[C@H](O)[C@]2(OCCCc3ccccc32)O1` was tested, and the normalized B-score (activity score, 25-100; higher = stronger inhibition) was “inactive”.
`Cc1ccc(OCC(=O)Nc2ccc3oc(=O)ccc3c2)cc1C` was tested, and the normalized B-score (activity score, 25-100; higher = stronger inhibition) was “inactive”.
In the case of `CC1CCCCN1CCCNC(=O)Cn1ncc2c([nH]c3ccccc32)c1=O` (centres undefined), the normalized B-score (activity score, 25-100; higher = stronger inhibition) is reported as “inactive”.
With `C/C(=N\NS(=O)(=O)c1ccc(Cl)cc1)c1ccc(NC(=O)c2ccco2)cc1` the normalized B-score (activity score, 25-100; higher = stronger inhibition) was “inactive”.
With `CC1CCN(Cc2nc3c(c(=O)n(C)c(=O)n3C)n2CCc2ccccc2)CC1` the normalized B-score (activity score, 25-100; higher = stronger inhibition) was “inactive”.
In the case of `CCN(CC)CCCNC(=O)CCn1nc(-c2ccc(Cl)cc2)ccc1=O`, the normalized B-score (activity score, 25-100; higher = stronger inhibition) is reported as “inactive”.
For `CC(C(=O)Nc1ccccc1-c1ccccc1)N1CCOCC1` (centres undefined), the normalized B-score (activity score, 25-100; higher = stronger inhibition) was “inactive”.
In the case of `C[C@H]1CCC(=O)N([C@H](CSc2ccccc2)Cc2ccccc2)CC1`, the normalized B-score (activity score, 25-100; higher = stronger inhibition) is reported as 25 (active).
In the case of `O=C(NC(=S)Nc1ncccn1)c1ccccc1Br`, the normalized B-score (activity score, 25-100; higher = stronger inhibition) is reported as “inactive”.
In the case of `S=C(NCC1CCCO1)N1CCN(c2ccc(Cl)c(Cl)c2)CC1` (centres undefined), the normalized B-score (activity score, 25-100; higher = stronger inhibition) is reported as 100 (active).
`Cc1ccc(NC(=O)Cn2c(=O)n(CCC(=O)NC3CCN(Cc4ccccc4)CC3)c(=O)c3ccccc32)cc1` was tested, and the normalized B-score (activity score, 25-100; higher = stronger inhibition) was “inactive”.
`Cc1ccc(NC(=O)CN2C(=O)NC(C)(c3ccc(Cl)cc3)C2=O)c(Br)c1` (centres undefined) was tested, and the normalized B-score (activity score, 25-100; higher = stronger inhibition) was “inactive”.
`Cc1cc(C)cc(N(CC(=O)NC2CCCC2)C(=O)CCC(=O)Nc2cc(C)on2)c1` was tested, and the normalized B-score (activity score, 25-100; higher = stronger inhibition) was “inactive”.
`COC(=O)c1ccc(COC(=O)C2CCN(S(=O)(=O)c3c(Cl)cccc3Cl)CC2)o1` was tested, and the normalized B-score (activity score, 25-100; higher = stronger inhibition) was “inactive”.
`Cc1ccc(NC(=O)C2CC(=O)N(c3ccc4c(c3)OCCO4)C2)cc1S(=O)(=O)N1CCCCCC1` (centres undefined) was tested, and the normalized B-score (activity score, 25-100; higher = stronger inhibition) was 25 (active).
For `CCCCNC(=O)C1CCC(=O)N1CCc1ccccc1` (centres undefined), the normalized B-score (activity score, 25-100; higher = stronger inhibition) was “inactive”.
With `CCOc1ccc(NC(=O)c2ccccc2NS(C)(=O)=O)cc1` the normalized B-score (activity score, 25-100; higher = stronger inhibition) was “inactive”.
In the case of `Cc1ccc(Nc2cc(=O)n(C3CCCCC3)c(=O)[nH]2)cc1C`, the normalized B-score (activity score, 25-100; higher = stronger inhibition) is reported as “inactive”.
In the case of `CN(Cc1ccccc1)C(=O)COc1ccccc1`, the normalized B-score (activity score, 25-100; higher = stronger inhibition) is reported as “inactive”.
For `Cc1c(C(=O)NC(=S)NCc2cccnc2)oc2ccccc12`, the normalized B-score (activity score, 25-100; higher = stronger inhibition) was “inactive”.
For `COc1ccc(NC(=O)c2cnc(NS(=O)(=O)c3ccccc3)nc2)cc1`, the normalized B-score (activity score, 25-100; higher = stronger inhibition) was “inactive”.
For `Nc1nonc1-n1nnc(C(=O)N/N=C/c2cc(Br)ccc2O)c1CSC1=NCCS1`, the normalized B-score (activity score, 25-100; higher = stronger inhibition) was “inactive”.
With `O=C(O)Cc1csc(NC(=O)CSc2nnnn2-c2ccc(O)cc2)n1` the normalized B-score (activity score, 25-100; higher = stronger inhibition) was “inactive”.
`Cc1nnc(SCCCCSc2nnc(C)c(=O)[nH]2)[nH]c1=O` was tested, and the normalized B-score (activity score, 25-100; higher = stronger inhibition) was “inactive”.
In the case of `Cn1cncc1COC(=O)c1ccc(Cl)cc1`, the normalized B-score (activity score, 25-100; higher = stronger inhibition) is reported as “inactive”.
With `Cc1csc(=NC(=O)c2ccccc2)n1CCO` the normalized B-score (activity score, 25-100; higher = stronger inhibition) was “inactive”.
For `C[C@@H]1C[C@@H]2O[C@H]2/C=C\C=C\C(=O)Cc2c(Cl)c(O)cc(O)c2C(=O)O1`, the normalized B-score (activity score, 25-100; higher = stronger inhibition) was “inactive”.
With `O=C(Nc1cccc(S(=O)(=O)Nc2ccc(Cl)cc2)c1)c1ccc2c(c1)OCCO2` the normalized B-score (activity score, 25-100; higher = stronger inhibition) was 25 (active).
`CCCOc1cccc(C(=O)NCCCNC(=O)c2cccnc2)c1` was tested, and the normalized B-score (activity score, 25-100; higher = stronger inhibition) was “inactive”.
`Cc1ccccc1-n1nnnc1SCCCC(=O)c1ccc(F)cc1` was tested, and the normalized B-score (activity score, 25-100; higher = stronger inhibition) was 100 (active).
`COc1ccc(NC(=O)C2CCN(S(=O)(=O)c3ccc4[nH]c(=O)oc4c3)CC2)c(OC)c1` was tested, and the normalized B-score (activity score, 25-100; higher = stronger inhibition) was “inactive”.
With `COc1ccccc1Oc1ccc(S(=O)(=O)Nc2cccnc2)cc1` the normalized B-score (activity score, 25-100; higher = stronger inhibition) was “inactive”.
With `NC(=O)c1ccc(Nc2ccc3c(c2)CCC3)c([N+](=O)[O-])c1` the normalized B-score (activity score, 25-100; higher = stronger inhibition) was “inactive”.
With `Cc1ccccc1OCC(=O)NNC(=O)c1cc(S(=O)(=O)N(C)C)ccc1N1CCCC1` the normalized B-score (activity score, 25-100; higher = stronger inhibition) was “inactive”.
For `COc1ccc(NC(=O)C2=CC(c3ccc(OC)c(OC)c3)=NS(=O)(=O)N2C)cc1`, the normalized B-score (activity score, 25-100; higher = stronger inhibition) was 25 (active).
For `Cc1nc2c(C(=O)NCc3ccc4c(c3)OCO4)c[nH]n2c(=O)c1Cc1ccccc1F`, the normalized B-score (activity score, 25-100; higher = stronger inhibition) was 100 (active).
With `O=C(CSCc1ccc(Cl)cc1)N1CCCCC1` the normalized B-score (activity score, 25-100; higher = stronger inhibition) was “inactive”.
For `CCC(C(=O)NCCC(C)C)N(Cc1ccccc1Cl)C(=O)c1snc(C(N)=O)c1N` (centres undefined), the normalized B-score (activity score, 25-100; higher = stronger inhibition) was “inactive”.
With `CC1CN(C(=O)c2ccc3c(c2)OCO3)OC(c2ccccc2)O1` (centres undefined) the normalized B-score (activity score, 25-100; higher = stronger inhibition) was “inactive”.
In the case of `Cc1ccc(C(=O)NNC(=O)C(C)Oc2ccc3ccccc3c2)o1` (centres undefined), the normalized B-score (activity score, 25-100; higher = stronger inhibition) is reported as “inactive”.
`CC(NC(=O)c1ccco1)C(=O)Nc1nc(-c2ccccn2)cs1` (centres undefined) was tested, and the normalized B-score (activity score, 25-100; higher = stronger inhibition) was 100 (active).
With `O=C(NCCc1ccc(Cl)cc1)c1cccc(N2CCCC2=O)c1` the normalized B-score (activity score, 25-100; higher = stronger inhibition) was “inactive”.
For `CS(=O)(=O)N1CCN=C1SCc1ccc(F)cc1`, the normalized B-score (activity score, 25-100; higher = stronger inhibition) was “inactive”.
In the case of `O=C(CSc1ncn[nH]1)Nc1nc(-c2cccc([N+](=O)[O-])c2)cs1`, the normalized B-score (activity score, 25-100; higher = stronger inhibition) is reported as “inactive”.
With `COc1cccc(/C=C/C(=O)Nc2ccc3c(c2)OCCO3)c1` the normalized B-score (activity score, 25-100; higher = stronger inhibition) was “inactive”.
For `CC1(C)CC(N2CCN(C(c3ccccc3)c3ccccc3)CC2)=CC(=[N+]2CCCCC2)C1`, the normalized B-score (activity score, 25-100; higher = stronger inhibition) was 100 (active).
With `COc1ccc(CN(C)C(=O)CC(c2ccccc2)c2ccccc2)cc1` the normalized B-score (activity score, 25-100; higher = stronger inhibition) was 25 (active).
`NS(=O)(=O)c1ccc(N=Cc2ccc(Br)s2)cc1` was tested, and the normalized B-score (activity score, 25-100; higher = stronger inhibition) was “inactive”.
With `CCOC(=O)c1cccc(NC(=O)CCOc2ccccc2)c1` the normalized B-score (activity score, 25-100; higher = stronger inhibition) was “inactive”.
With `c1ccc(-c2cc3c(NCC4COc5ccccc5O4)ncnc3s2)cc1` (centres undefined) the normalized B-score (activity score, 25-100; higher = stronger inhibition) was 100 (active).
